An excerpt weighted towards active compounds, which were near 3.8% of everything screened.
GCN5L2 inh: GCN5L2 (KAT2A) acetyltransferase inhibition. Potency, µM (top dose mostly 58.9 µM), usual class: inhibitors. GCN5L2 HAT assay, ThioGlo1 CoA-SH fluorescence. 390,000 tested, 0.21% active
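Free CoA generated was detected with ThioGlo1 (50uM) fluorescence at Ex340nm/Em540nm, read immediately and after 20 min at room temperature. Enzyme, 20 nM in HEPES pH 7.5 buffer, saw compounds 15 min before adding 75uM H3(1-25) peptide and 70uM acetyl-CoA.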
GLS inh: inhibitors of human glutaminase (GLS). GLS enzymatic activity, qHTS titration. 410,000 tested, 0.21% active. AID 624170. Potency, µM (titrated, usually from 45.5 µM), most hits filed as inhibitors. O94925
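hKGA in 45 mM KH2PO4 pH 8.2, 0.02% Tween-20 with pin-transferred compounds; 1 mM L-glutamine (stock) plus glutamate oxidase/HRP/Amplex Red coupling added. Fluorescence read initially and after 30 min at RT.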
TrxR1 inh: inhibitors of rat thioredoxin reductase 1. recombinant rTrxR1, NADPH fluorescence consumption, selenite substrate. Potency, µM (highest dose often 114 µM), usual class: inhibitors. 390,000 tested, 1% active; note: nearly all actives have a fitted effect of over 65% in size
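Rat TrxR1 (90 nM in the dispensed reagent) was pre-reduced with 400 uM NADPH for 5 min at room temperature, then incubated with compound for 15 min. After 400 uM selenite was added, NADPH fluorescence (Ex 340/Em 450 nm) was followed for 8 min.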
VDR inh: inhibitors of human vitamin D receptor; VDR-SRC2-3 peptide fluorescence polarization, 2 h; AID 504847; 400,000 tested, 0.93% active; P11473; Potency, µM, most hits filed as inhibitors
Target sequence (P11473 whole entry, looked up): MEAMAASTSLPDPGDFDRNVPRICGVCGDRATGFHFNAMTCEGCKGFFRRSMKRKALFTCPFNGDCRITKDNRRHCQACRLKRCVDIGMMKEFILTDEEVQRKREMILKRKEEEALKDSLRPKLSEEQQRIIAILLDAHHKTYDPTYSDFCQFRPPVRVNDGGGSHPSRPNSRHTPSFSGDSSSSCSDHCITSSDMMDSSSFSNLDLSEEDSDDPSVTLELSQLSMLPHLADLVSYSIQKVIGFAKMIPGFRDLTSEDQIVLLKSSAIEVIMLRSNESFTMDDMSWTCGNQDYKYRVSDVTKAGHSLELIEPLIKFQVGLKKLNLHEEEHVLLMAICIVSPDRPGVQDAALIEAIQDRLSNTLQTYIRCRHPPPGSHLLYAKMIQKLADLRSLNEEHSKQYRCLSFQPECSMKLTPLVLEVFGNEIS
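The screen uses fluorescence polarization to detect compounds that interfere with recruitment of the SRC2-3 coactivator peptide to VDR; plates are read after 2 h at room temperature.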
Sfp PPTase inh: Sfp phosphopantetheinyl transferase inhibition. 310,000 tested, 3.5% active. Biochemical Sfp PPTase activity, qHTS. Potency, µM, most hits filed as inhibitors. AID 1490. Q9F4F7;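 note: the enzyme is Sfp with the accession as filed and its product quenches rhodamine fluorescence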
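Sfp 15 nM + cpd, 15 min RT; start w/ rhodamine-CoA 5 uM, BHQ-2-YbbR 12.5 uM (final); 50 mM Hepes pH 7.6, 10 mM MgCl2, 0.01% NP-40, 0.01% BSA; read 525/598 nm at 0 and 30 min.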
TrxR1 substrate: rat thioredoxin reductase 1 substrate activity | O89049 | purified TrxR1 substrate turnover, NADPH consumption readout | Potency, µM (doses to about 114 µM) | 390,000 tested, 0.01% active | AID 588456; note: nearly all actives have a fitted effect of over 50% in size
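Rat TrxR1, dispensed at 90 nM, was prereduced with 400 uM NADPH (final) for 5 min at ~22 deg C, then incubated with compound 15 min before 400 uM selenite. A first-read NADPH fluorescence drop versus no-compound background flagged substrates.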
Large screens that a line does not name were inactive; ! = a repeat was not active. Calls come from the whole dose curve; as a rule, active = well fitted curve in the direction sought with a large enough effect; inconclusive = small, poorly fitted or top-dose-only effect, or another doubt; inactive = no such curve, though single readings can be large; an effect the other way counts as inactive or inconclusive.

CC1=C(C#N)C(=O)NC(=O)/C1=C\c1ccc(-c2ccc(C)cc2[N+](=O)[O-])o1	GCN5L2 inh inconclusive, GLS inh inconclusive, TrxR1 inh 16µM, VDR inh inconclusive, Sfp PPTase inh 50µM
CC(=O)c1ccccc1NC(=O)COc1ccc(N(C)S(=O)(=O)c2ccc(C)c(C)c2)cc1	none (no result: Sfp PPTase inh)
CNC(=O)/C(C#N)=C1/SC(Cc2ccc(F)cc2)C(=O)N1c1ccccc1 (configuration not stated)	none
CC(C)(C)C1CCC2(CC1)NC(=S)N(c1ccccc1)N2 (configuration not stated)	VDR inh inconclusive, Sfp PPTase inh inconclusive
CCn1cc(CNCc2c(C(=O)N3CCCCC3)nc3c(C)cccn23)cn1	none
CSc1oc(-c2ccco2)nc1S(=O)(=O)c1ccc(Br)cc1	none
CCCC(O)(CCN1CCOCC1)c1ccc(Br)cc1 (configuration not stated)	TrxR1 inh 35µM (no result: GLS inh)
O=C(O)CCCCCN1C(=O)/C(=C\c2ccc(-c3ccc(Cl)cc3)o2)SC1=S	GLS inh inconclusive, Sfp PPTase inh 6.3µM
Cc1nnc(N2CCOCC2)c2nn(-c3cccc(Cl)c3)c(C)c12	none
C=C1C(=O)C=C2CN(C(=O)c3ccccc3)[C@@](Cc3ccc(F)cc3)(C(=O)OC)[C@@H]12	TrxR1 inh 8.9µM, VDR inh inconclusive, Sfp PPTase inh 10µM
Cc1ccc(C2=NNC(=Nc3ccc(F)cc3)SC2)cc1	Sfp PPTase inh inconclusive
CCS(=O)(=O)c1ncc(Cl)c(C(=O)Nc2ccccc2)n1	TrxR1 inh 2.5µM, VDR inh inconclusive (no result: Sfp PPTase inh)
CN(C)S(=O)(=O)c1cccc(-c2nnc(SCc3cc(Cl)cc4c3OCOC4)n2N)c1	VDR inh inconclusive, Sfp PPTase inh 31.6µM
COc1nccnc1NS(=O)(=O)c1ccc(NC(=S)NC(=O)c2ccc(F)cc2)cc1	TrxR1 inh inconclusive, Sfp PPTase inh 50µM
c1ccc(OCc2nn3c(-c4ccco4)nnc3s2)cc1	TrxR1 inh 56.2µM, Sfp PPTase inh inconclusive
COC(=O)CCC(=O)NC(=S)Nc1sc(C)c(C)c1C(N)=O	none
O=C(NNC(=S)NC(=O)c1ccccc1[N+](=O)[O-])c1ccccc1	none
Cc1ccc(N/C=C(\[N+](=O)[O-])S(=O)(=O)c2ccccc2)cc1	GLS inh inconclusive
CCOC(=O)c1c(/N=C/c2ccc(C)cc2O)sc2c1CCN(C)C2	GLS inh 10µM
COc1ccc(OCc2n(CC(=O)OC3CC(C)CCC3C(C)C)c3ccccc3[n+]2C)cc1 (configuration not stated)	Sfp PPTase inh 35.5µM
COc1ccc2c(c1)O[C@@H](c1ccc3c(c1)OCO3)[C@H](OC(=O)NC1CCCC1)C2=O	none (no result: GCN5L2 inh, GLS inh, TrxR1 inh, TrxR1 substrate)
N#Cc1c2c(c(Cl)n3c1nc1ccccc13)CCCC2	TrxR1 inh 3.55µM (no result: GCN5L2 inh, GLS inh, VDR inh, Sfp PPTase inh)
O=C(CSc1nc(-c2cccs2)nc2cc(=O)[nH]n12)Nc1ccccc1F	none (no result: Sfp PPTase inh)
CCCCCCCCCCCCCCCC(=O)C1=C(O)C(CO)OC1=O (configuration not stated)	GCN5L2 inh 11µM, VDR inh 14µM (no result: GLS inh, TrxR1 inh, TrxR1 substrate)
COc1ccc([N+](=O)[O-])cc1NC(=S)Nc1ccccc1	Sfp PPTase inh inconclusive
COC(=O)CCCC(=O)N1CCCC(C(=O)c2ccc(-c3ccccc3)cc2)C1 (configuration not stated)	none
O=C(O)Cc1sc(-c2ccccc2)nc1-c1ccccc1	none
COc1ccc(C(=O)CSc2n[nH]c(-c3ccncc3)n2)cc1[N+](=O)[O-]	none
Cn1c(=O)c2c(nc(NN=C3CCCC3)n2C)n(C)c1=O	Sfp PPTase inh 22µM
NC(N)=N/N=C/c1ccc(Br)cc1	none
CCOC(=O)C(C)On1c(-c2cccc(Cl)c2)nc2ccc([N+](=O)[O-])cc21 (configuration not stated)	Sfp PPTase inh inconclusive
O=C(Cn1nc(-c2ccccc2)ccc1=O)Nc1ccc(NC(=O)c2ccccn2)cc1	Sfp PPTase inh inconclusive
CCc1ccc(NC(=O)Nc2cccs2)cc1	Sfp PPTase inh 50.1µM
O=S1(=O)c2ccccc2N=NN1Cc1ccc(Cl)cc1	TrxR1 inh inconclusive, Sfp PPTase inh 50.1µM
NC(=O)c1ccsc1N	GCN5L2 inh inconclusive, Sfp PPTase inh 20µM (no result: GLS inh, TrxR1 inh, VDR inh, TrxR1 substrate)
Cc1cccc(C)c1Nc1nnc(SC/C(O)=C(\C#N)c2nc3ccccc3[nH]2)s1	TrxR1 inh inconclusive
Cc1ccc(CCC(=O)Nc2ccc(CC(=O)O)cc2)o1	GLS inh inconclusive, VDR inh 79µM, Sfp PPTase inh inconclusive
O=C(CSc1ccc(-c2cccnc2)nn1)Nc1ccccc1F	none
COc1ccc(C=C(C(=O)c2ccccc2)c2ccccc2)cc1	none (no result: GCN5L2 inh, TrxR1 inh, VDR inh, Sfp PPTase inh, TrxR1 substrate)
CCCCCCNC(=O)N[C@H](C(=O)NCCC[C@H]1CN2C(=NC[C@H]2C)N1CCC(c1ccccc1)c1ccccc1)C(C)O (some centres not stated)	GCN5L2 inh 7.94µM, Sfp PPTase inh 2.24µM (no result: GLS inh, TrxR1 inh, VDR inh, TrxR1 substrate)
CCOC(=O)c1cnc(-n2cc(C)cn2)nc1NCc1ccc2c(c1)OCO2	Sfp PPTase inh 79µM
Cc1cc(O)c(C=O)c2c1C(=O)Oc1c(C)c(O)c3c(c1O2)C(O)OC3=O (configuration not stated)	GCN5L2 inh 35µM, VDR inh 6.3µM (no result: GLS inh, TrxR1 inh, TrxR1 substrate)
CN(C)S(=O)(=O)c1cccc(C(=O)OCC(=O)Nc2sccc2C(N)=O)c1	none
